Source: PubChem
HSP90 refold inh: blocks HSP90-mediated luciferase refolding in reticulocyte lysate. 290,000 compounds, 0.91% hits. AID 1789. inhibition, % at 5.6 µM. Rabbit reticulocyte lysate, luciferase refolding luminescence, 3 h;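 active = inhibition above the screen-wide mean plus 3 SD, computed separately per campaign, cut at about 16% in these data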;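 also: 0% = DMSO wells and 100% = 60 µM geldanamycin wells; inhibitors lower the luminescence because luciferase stays unfolded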
TROY signal inh: TROY signaling inhibition; Q293 LMP1-TROYcd NF-kB luciferase reporter, 4 h; 360,000 compounds, 0.98% hits; inhibition, % at 10 µM;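 active = compounds whose plate-normalised and pattern-corrected inhibition of the luciferase reporter signal at the single screening dose is 50% or more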
C8 TRAIL sens: sensitizes caspase-8 expressing cells to TRAIL; NB7+C8 cells + TRAIL, ATPlite viability luminescence; inhibition (viability loss, TRAIL sensitization), % at 10 µM; 360,000 compounds, 1% hits; AID 624354;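 active = compounds causing at least 50% loss of cell viability in the single-dose screen, relative to plate controls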
TWEAK-Fn14 inh: inhibitors of TWEAK-Fn14 interaction signaling. TWEAK-stimulated Fn14 reporter cells, luciferase luminescence, 8 h. inhibition, % at 10 µM. 360,000 compounds, 2% hits; in the data active = inhibition above about 50%
aSyn 5UTR inh: 5' untranslated region of α-synuclein, MLPCN primary screen. alpha-synuclein 5'UTR reporter, inhibitor activity. inhibition, % (tested at 7.5 µM). 300,000 compounds, 0.82% hits; in the data active = inhibition above about 60%;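 also: H4 neuroglioblastoma cells stably carrying SNCA 5'UTR luciferase fusion; 0% = DMSO wells and 100% = positive control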
HIF-2a inh: inhibitors of HIF-2a | 786-0 RCC cells HIF-2a reporter, luciferase luminescence, overnight | inhibition, % at 18.8 µM | 360,000 compounds, 0.72% hits;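 active = inhibition of the luminescence signal of 40% or more relative to plate controls, in a single-dose primary screen at 18.75 µM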
HSP90 confirm: HSP90 inhibition, confirmation assay | shares compounds with HSP90 refold inh | rabbit reticulocyte lysate, luciferase refolding luminescence, 3 h | inhibition, % at 5.9 µM | 2,300 compounds, 64% hits | AID 1846; in the data active = inhibition above about 18%;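 also: 0% = vehicle wells and 100% = reference inhibitor wells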
luciferase ctr: counter-screen for HSP90 inhibitors: inhibitors of firefly luciferase; shares compounds with HSP90 refold inh; 2,300 compounds, 48% hits; purified native firefly luciferase, luminescence; inhibition, % at 5.9 µM;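 active = inhibition above the mean inhibition of all tested sample wells plus 3 SD, cut at about 10% in these data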;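 also: 0% = DMSO with luciferase and 100% = wells lacking luciferase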
Target sequence (P08659 whole entry, looked up): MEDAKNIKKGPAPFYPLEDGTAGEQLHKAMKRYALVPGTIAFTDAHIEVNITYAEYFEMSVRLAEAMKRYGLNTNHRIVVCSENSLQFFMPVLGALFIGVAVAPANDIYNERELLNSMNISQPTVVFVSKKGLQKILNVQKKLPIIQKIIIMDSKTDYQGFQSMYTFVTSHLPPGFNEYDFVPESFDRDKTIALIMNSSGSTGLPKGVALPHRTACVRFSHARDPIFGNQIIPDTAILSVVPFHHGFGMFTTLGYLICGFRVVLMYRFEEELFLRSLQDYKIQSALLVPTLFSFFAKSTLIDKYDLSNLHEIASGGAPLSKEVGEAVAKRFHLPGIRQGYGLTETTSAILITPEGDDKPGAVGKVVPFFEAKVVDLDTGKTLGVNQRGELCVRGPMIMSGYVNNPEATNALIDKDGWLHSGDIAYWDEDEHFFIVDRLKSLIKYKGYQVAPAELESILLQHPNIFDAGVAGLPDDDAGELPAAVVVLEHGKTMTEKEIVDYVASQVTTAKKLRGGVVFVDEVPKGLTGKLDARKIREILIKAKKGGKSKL
* = called active by the depositor; . = no result shown. In the library only some 3.9% were active in any assay of this set; here they are far more common.

SMILES	HSP90 refold inh	TROY signal inh	C8 TRAIL sens	TWEAK-Fn14 inh	aSyn 5UTR inh	HIF-2a inh	HSP90 confirm	luciferase ctr
Cc1ccc(-c2nc(N)c3c(-c4ccc(C)cc4)nn(C(C)(C)C)c3n2)cc1	-3	-23	6	13	-30	2	.	.
Cc1cc(C(=O)CSc2nncs2)c(C)n1Cc1ccco1	22*	-28	29	28	42	-89	55*	41*
O=C(OCc1cccc(C(F)(F)F)c1)c1cc([N+](=O)[O-])ccc1N1CCOCC1	.	-7	-2	-16	13	4	.	.
CC1(C(=O)NS(=O)(=O)c2cccs2)CCN1C(=O)CCc1ccc(Cl)cc1Cl (stereo not drawn)	.	1	-2	1	.	9	.	.
Cc1ccc2c(c1)C(c1ccccc1)N(C(=O)c1c(F)cccc1Cl)CC(=O)N2 (stereo not drawn)	17*	16	6	16	4	25	4	-4
Cc1ccc(-c2nc3nc4ccccc4nc3n2Cc2ccco2)cc1	47*	74*	16	90*	-125	-112	20*	0
Cc1nc2ccc(NC(=O)c3cccnc3)cc2s1	-7	-10	-32	-5	14	-45	.	.
Cc1nnc(N/N=C/c2c(Cl)cccc2Cl)n1N	19*	11	-3	-14	-2	-15	-7	-11
CCN(CC)C(=O)c1cccc(-c2csc(C(C)(NC(C)=O)c3ccc(OC)cc3)n2)c1 (stereo not drawn)	.	5	2	1	.	5	.	.
COc1ccc(CN(C)C(=O)Cc2ccc(OC)c(S(=O)(=O)N3CCOCC3)c2)cc1	.	10	-8	2	7	1	.	.
COc1cccc(OCc2cc(/C=N/Nc3ccc(C(=O)O)cc3)ccc2OC)c1	55*	-10	0	3	-92	-33	66*	56*
CSc1ccc(NC(=O)Nc2cc(C)ccn2)cc1	14	34	55*	69*	-19	-98	55*	49*
O=C(NC1CCCCCCC1)c1cc(F)c(F)cc1Cl	-3	-42	5	-30	-81	-158	.	.
CCCc1ccc(OCc2ccc(C(=O)N3CCSCC3)o2)cc1	52*	-95	-8	-38	-148	-218	55*	8
Cc1ccc(S(=O)(=O)/N=C2\C=C(Nc3cccc(C(=O)O)c3)C(=O)c3ccccc32)c(C)c1	92*	16	38	93*	38	-89	90*	-17
COc1ccc2c(c1OC)C(=O)OC2Nc1nc(-c2cc3ccccc3oc2=O)cs1 (stereo not drawn)	64*	-49	44	18	-24	-173	14	2
CC(C)N(c1ccccc1)c1ccc(NC(=O)[C@@H]2O[C@H](CO)[C@@H](O)[C@H]2O)cc1	.	2	-5	41	.	6	.	.
CC(C)(C)OC(=O)C[C@@H]1C/C=C\C[C@H](CC(=O)NCCO)C(=O)N2CCC[C@H]2COC1=O	.	10	3	-2	.	4	.	.
Cc1ccnc(Nc2nc3ccccc3o2)n1	22*	31	47	80*	45	-9	45*	22*
Cc1ccc(S(=O)(=O)NC(=O)Nc2ccc(Cl)cn2)cc1	0	-11	5	-1	-6	19	.	.
Cc1cc(/C=C2\SC(=O)N(C)C2=O)c(C)n1-c1ccc(O)cc1	48*	18	27	87*	-11	-88	64*	63*
Cc1ccc(C(=O)Nc2ccsc2C(=O)O)cc1	18*	-3	30	22	-141	-168	13	-1
Cc1cc(O)ccc1-c1ccc2nncn2c1	.	-3	20	-6	.	10	.	.
COc1ccc(NC2=C(C(C)=O)C(c3ccc(OC)cc3)C(C(C)=O)C(C)(O)C2)cc1 (stereo not drawn)	31*	15	-20	25	-23	9	4	1
Cn1c(/C=N/O)nc2ccccc21	3	-21	-11	-10	-7	-16	.	.
SMILES	HSP90 refold inh	TROY signal inh	C8 TRAIL sens	TWEAK-Fn14 inh	aSyn 5UTR inh	HIF-2a inh	HSP90 confirm	luciferase ctr
CCc1ccc(C(O)c2ncc(-c3ccccc3OC)[nH]2)cc1 (stereo not drawn)	.	7	-11	-1	.	-6	.	.
Cc1cccc(C(=O)Nc2nc(C)c(C(=O)Nc3ccc4c(c3)CCC4)s2)c1	80*	8	-43	52*	-121	-61	83*	15*
Cc1cc(C(=O)N/N=C2\CCCC(=O)C2)c(C)n1-c1ccccc1	31*	75*	1	43	-41	-79	-5	-18
CN1C(=O)S/C(=C/c2ccc(OCc3cccc(C(=O)O)c3)cc2)C1=O	46*	-43	14	-4	35	29	50*	-3
CCOc1ccc(OCc2ccc(C(=O)NCc3ccncc3)o2)cc1	18*	-26	-9	-3	-67	-42	19*	-4
CC1(CO)CCCC1NCCNC1CCCC1(C)CO (stereo not drawn)	.	44	1	-7	.	3	.	.
Cc1ccc(OCCn2cnc3cc([N+](=O)[O-])ccc3c2=O)cc1	2	21	-10	-13	2	-5	.	.
O=c1c2c(nc3n1CCCCC3)sc1c(O)c(Br)ccc12	23*	36	35	68*	-20	-180	35*	37*
O=C(Nc1cccc(C(=O)N2CCCC2)c1)C1CC1	.	-13	-22	8	.	1	.	.
CC(C)C(=O)Nc1ccc2nn(-c3ccc(F)cc3)nc2c1	25*	34	27	36	-71	-192	28*	20*
COC(=O)c1ccc(COc2ccc3c(c2)CCC3)o1	23*	-55	-17	-19	-130	-101	40*	-16
O=C(O)c1cccc(NC(=O)c2cn(-c3ccccc3)nc2-c2cc3ccccc3o2)c1	0	-26	11	-2	-11	-131	.	.
COc1ccc(C(=O)/C=C/C(=O)N(Cc2ccccc2OC)C(C(=O)NC2CCCCC2)c2ccncc2)c(O)c1 (stereo not drawn)	4	15	-7	-2	16	20	.	.
CC(NC(=O)c1cccc(S(=O)(=O)N2CCCCCC2)c1)c1ccccc1 (stereo not drawn)	.	10	6	-12	.	2	.	.
CCCCCC(=O)Nc1nc(C)c(-c2csc(Nc3ccccc3OCC)n2)s1	6	-9	8	-4	-25	-9	.	.
Cc1cc(OC(C)C(=O)NC2CC(C)(C)NC(C)(C)C2)c2c(C)c(C)c(=O)oc2c1 (stereo not drawn)	.	-3	12	19	.	-32	.	.
O=C(O)c1cc(N/N=C/c2ccc3c(c2)OCO3)ccc1Cl	47*	-60	-3	20	-73	-6	83*	54*
c1ccc(CNc2nc(-c3ccccc3)nc3ccccc23)cc1	-1	12	-2	-51	22	-2	.	.
CCCN(C)C1CN(Cc2cn(CCCC(=O)OC)nn2)S(=O)(=O)C1 (stereo not drawn)	.	2	1	-7	.	13	.	.
Cc1c(Cl)cccc1N=C1NC(=O)CS1	.	-18	1	0	.	14	.	.
